# Measured values: PubChem BioAssay (NCATS)
# Results filed as inconclusive are left out. The source made the active and inactive calls. Calls follow the shape of the dose curve; as a rule, active = well fitted inhibition curve with a large enough effect; inconclusive = small, poorly fitted or top-dose-only effect; inactive = flat fitted curve, though single readings scatter.
# Target: Ubiquitin carboxyl-terminal hydrolase 1 (Homo sapiens) (UniProt O94782)
# Assay: Inhibitors of USP1/UAF1: Pilot qHTS (AID 504865);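 also: rhodamine fluorescence freed from ubiquitin-rhodamine substrate followed over time; top concentration of the series differs between compounds; nearly all actives have a fitted effect of over 35% in size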
# Conditions: purified USP1/UAF1, Ub-rhodamine cleavage fluorescence; series mostly up to 114 µM; activity change, negative = inhibition: at the top concentration
# Text: Deubiquitinating enzymes (DUBs) are a class of enzymes that can cleave isopeptide bond formed between the C-terminal carboxylate of ubiquitin and a lysine side-chain amino group on the target protein. Among them, ubiquitin specific proteases (USPs) constitute the largest DUB family. Human USPs are emerging as promising targets for pharmacological intervention because of their connection to a number of human diseases, including prostate, colon and breast cancer (1, 2), pediatric acute lymphoblastic leukemia (3), and familial cylindromatosis (4). The advantage of inhibiting USPs lies in the potential specificity of therapeutic intervention that can lead to better efficacy and reduce nonspecific side effects.
# In a collaboration between the University of Delaware and the NIH Chemical Genomics Center, a high-throughput screen assay was developed to screen for USP1/UAF1 inhibitors. This miniaturized assay has a fluorescent read-out and is used to screen the NIH Molecular Libraries Small Molecule Repository (MLSMR) in order to identify a small molecule that inhibits USP1.
# NIH Chemical Genomics Center [NCGC]
# NIH Molecular Libraries Probe Centers Network [MLPCN]
# Assay Submitter (PI): Zhihao Zhuang, University of Delaware
# 1. Priolo, C., et al. (2006) The isopeptidase USP2a protects human prostate cancer from apoptosis. Cancer Res 66, 8625-8632
# 2. Popov, N., et al. (2007) The ubiquitin-specific protease USP28 is required for MYC stability. Nat Cell Biol 9, 765-774
# 3. De Pitta, C., et al. (2005) A leukemia-enriched cDNA microarray platform identifies new transcripts with relevance to the biology of pediatric acute lymphoblastic leukemia. Haematologica 90, 890-898
# 4. Kovalenko, A., et al. (2003) The tumour suppressor CYLD negatively regulates NF-kappaB signalling by deubiquitination. Nature 424, 801-805
# 3 microliters of reagents (buffer in columns 3 and 4 as negative control and 1nM USP1/UAF1 complex in columns 1, 2, and 5-48) are dispensed into Greiner black solid bottom 1536-well assay plates. Compounds are then transferred via Kalypsys pin tool equipped with 1536-pin array (10nl slotted pins, V&P Scientific, San Diego, CA). Following an incubation step of 15 min at room temperature, 1ul of Ub-Rho substrate (150nM final concentration) is added to initiate the reaction. The plates are immediately centrifuged at 1000 rpm for 15 seconds, and subsequently transferred to a ViewLux high-throughput CCD imager (PerkinElmer) wherein kinetic measurements of fluorescence are acquired using 480 nm excitation/540 nm emission filter set (6 reads every 60 seconds, see Table 1). All reagents are diluted in an assay buffer consisting of 50mM HEPES (pH 7.8), 0.5mM EDTA, 0.1 mg/ml BSA, 1mM TCEP, and 0.01% Tween-20.
# % is scaled to controls: 0 for no effect and ±100 for the full control effect.
# Ubiquitin carboxyl-terminal hydrolase 1 (Homo sapiens), sequence (O94782 whole entry, looked up): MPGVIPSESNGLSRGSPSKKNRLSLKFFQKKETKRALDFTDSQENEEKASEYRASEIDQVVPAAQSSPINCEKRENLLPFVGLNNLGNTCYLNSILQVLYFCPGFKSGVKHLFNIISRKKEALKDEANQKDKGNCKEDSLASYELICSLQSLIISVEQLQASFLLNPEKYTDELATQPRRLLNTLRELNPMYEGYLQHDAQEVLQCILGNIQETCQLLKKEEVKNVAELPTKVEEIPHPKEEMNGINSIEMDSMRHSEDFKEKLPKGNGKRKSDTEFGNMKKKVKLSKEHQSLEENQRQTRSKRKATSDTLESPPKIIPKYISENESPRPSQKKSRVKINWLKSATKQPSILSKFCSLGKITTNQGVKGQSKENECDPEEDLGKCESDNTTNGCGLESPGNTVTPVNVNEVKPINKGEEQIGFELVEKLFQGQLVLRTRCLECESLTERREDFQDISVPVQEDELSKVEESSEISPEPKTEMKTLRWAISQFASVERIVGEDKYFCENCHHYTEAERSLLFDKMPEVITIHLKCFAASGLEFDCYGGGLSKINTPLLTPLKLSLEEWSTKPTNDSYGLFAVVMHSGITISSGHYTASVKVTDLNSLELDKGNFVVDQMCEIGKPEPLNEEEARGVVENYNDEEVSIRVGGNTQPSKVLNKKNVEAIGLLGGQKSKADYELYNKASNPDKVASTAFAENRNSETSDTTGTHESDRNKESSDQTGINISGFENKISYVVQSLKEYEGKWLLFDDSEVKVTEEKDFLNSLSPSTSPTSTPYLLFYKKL
SMILES,"activity change, negative = inhibition",Potency
Oc1c(Cl)cc(Cl)c2cccnc12,-16.3% (inactive),–
CC1CC2C3CCC4=CC(=O)C=C[C@]4(C)[C@@]3(F)[C@@H](O)C[C@]2(C)[C@@]1(O)C(=O)CO (stereo not given in full),-8.63% (inactive),–
CC(C)Cn1cnc2c(N)nc3ccccc3c21,6.36% (inactive),–
CNS(=O)(=O)Cc1ccc2[nH]cc(CCN(C)C)c2c1,5.31% (inactive),–
CN(Cc1cc(Br)cc(Br)c1N)C1CCCCC1,-14.7% (inactive),–
CNC1CCCN(c2c(F)cc3c(=O)c(C(=O)O)cn(C4CC4)c3c2OC)C1 (stereo not given),-1.07% (inactive),–
NC(N)=NC(N)=NCCc1ccccc1,–,inactive
COc1cc2c(Nc3ccc(Br)cc3F)ncnc2cc1OCC1CCN(C)CC1,-7.08% (inactive),–
CCn1cc(C(=O)O)c(=O)c2cc(F)c(N3CCNCC3)nc21,0.715% [at 54.9 µM] (inactive),–
N=C(N)c1ccc(OCCCCCOc2ccc(C(=N)N)cc2)cc1,-4.1% (inactive),–
COc1c(N2CCNC(C)C2)c(F)cc2c(=O)c(C(=O)O)cn(C3CC3)c12 (stereo not given),-5.94% (inactive),–
O=C(O)c1cccnc1,–,inactive
CCOCC(O)COc1ccc(NC(=O)CC[S+](C)C)cc1 (stereo not given),-4.08% (inactive),–
COc1ccc2cc3[n+](cc2c1OC)CCc1cc2c(cc1-3)OCO2,–,inactive
CCCCCCNC(=O)n1cc(F)c(=O)[nH]c1=O,-8.47% (inactive),–
CCN(CC)CC#CCOC(=O)C(O)(c1ccccc1)C1CCCCC1 (stereo not given),-15.1% (inactive),–
CCCc1nc(C)c2c(=O)[nH]c(-c3cc(S(=O)(=O)N4CCN(CC)CC4)ccc3OCC)nn12,0.339% (inactive),–
CN1CCCC(n2nc(Cc3ccc(Cl)cc3)c3ccccc3c2=O)CC1 (stereo not given),-10.1% (inactive),–
CCN(C)C(=O)Oc1cccc([C@H](C)N(C)C)c1,-5.6% (inactive),–
Cc1ccnc2c1NC(=O)c1cccnc1N2C1CC1,-4.42% (inactive),–

SMILES,"activity change, negative = inhibition",Potency
COC(=O)Nc1nc2ccc(C(=O)c3ccccc3)cc2[nH]1,-0.134% [at 54.9 µM] (inactive),–
CCCN[C@H]1CCc2nc(N)sc2C1,-1.65% (inactive),–
Cc1ncc([N+](=O)[O-])n1CCO,–,inactive
CC(=O)CC(c1ccccc1)c1c(O)c2ccccc2oc1=O (stereo not given),-9.17% (inactive),–
CN1CCN(c2c(F)cc3c(=O)c(C(=O)O)cn4c3c2OCN4C)CC1,4.57% (inactive),–
CCOC(=O)[C@H](CCc1ccccc1)N[C@H]1CS[C@H](c2cccs2)CN(CC(=O)O)C1=O,-9.74% (inactive),–
CC(=O)Oc1ccccc1C(=O)Nc1ncc([N+](=O)[O-])s1,-8.3% (inactive),–
COc1cc2nc(N3CCCN(C)CC3)nc(NC3CCN(Cc4ccccc4)CC3)c2cc1OC,2.21% (inactive),–
COc1ccc2c(c1)c(CC(=O)OCC(=O)O)c(C)n2C(=O)c1ccc(Cl)cc1,-12.6% [at 54.9 µM] (inactive),–
CC(C)(C)C(=O)OCOP(=O)(COCCn1cnc2c(N)ncnc21)OCOC(=O)C(C)(C)C,-2.11% (inactive),–
COc1cc(NS(=O)(=O)c2ccc(N)cc2)nc(OC)n1,9.4% [at 54.9 µM] (inactive),–
Cc1nnc(NS(=O)(=O)c2ccc(N)cc2)s1,–,inactive
CN(C)CCc1c[nH]c2ccc(CS(=O)(=O)N3CCCC3)cc12,-4.99% (inactive),–
C[C@]12C=CC(=O)C=C1CC[C@@H]1[C@@H]2C(=O)C[C@@]2(C)[C@H]1CC[C@]2(O)C(=O)CO,-9.01% (inactive),–
CCN(CC)CCn1c(=O)c(Cc2ccc(OC)cc2)nc2ccccc21,-2.22% (inactive),–
Cn1nnc2c(C(N)=O)ncn2c1=O,-3.26% (inactive),–
OCc1ccc(-c2nn(Cc3ccccc3)c3ccccc23)o1,-10.4% (inactive),–
O=C(N[C@H](CO)[C@H](O)c1ccc([N+](=O)[O-])cc1)C(Cl)Cl,7.67% (inactive),–
CCN1CCCC1CNC(=O)c1cc(S(N)(=O)=O)ccc1OC (stereo not given),8.43% (inactive),–
CCOC(=O)c1ccc(OC(=O)CCCCCN=C(N)N)cc1,–,inactive
